Laboratory results: PubChem BioAssay (NCATS)
Records with an inconclusive call do not appear. A call without a number means that no potency is given here. Unmarked numbers belong to inactive results. Active and inactive are the calls of the source. Unless noted, the call rests on the fitted dose curve.

Key:
[1] = Natriuretic polypeptide receptor (hNpr1) antagonism - Pilot counterscreen GloSensor control cell line (AID 1347045); further: potency means the concentration at half of the fitted maximal effect
How it was run: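 Cells were first seeded and incubated overnight at 37C, then loaded with 2% GloSensor substrate for 2 h. Compounds were added for 30 min at room temperature, followed by a baseline read, 50 uM SNP and a final read after 20 min.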

[2] = target: Atrial natriuretic peptide receptor 1 (Homo sapiens) (UniProt P16066); assay: Natriuretic polypeptide receptor (hNpr1) antagonism - Pilot screen (AID 1347049);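 further: agonist-evoked cGMP luminescence read 20 min after hNppA addition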; further: potency means the concentration at half of the fitted maximal effect
Sequence of Atrial natriuretic peptide receptor 1 (Homo sapiens) (P16066 whole entry, looked up): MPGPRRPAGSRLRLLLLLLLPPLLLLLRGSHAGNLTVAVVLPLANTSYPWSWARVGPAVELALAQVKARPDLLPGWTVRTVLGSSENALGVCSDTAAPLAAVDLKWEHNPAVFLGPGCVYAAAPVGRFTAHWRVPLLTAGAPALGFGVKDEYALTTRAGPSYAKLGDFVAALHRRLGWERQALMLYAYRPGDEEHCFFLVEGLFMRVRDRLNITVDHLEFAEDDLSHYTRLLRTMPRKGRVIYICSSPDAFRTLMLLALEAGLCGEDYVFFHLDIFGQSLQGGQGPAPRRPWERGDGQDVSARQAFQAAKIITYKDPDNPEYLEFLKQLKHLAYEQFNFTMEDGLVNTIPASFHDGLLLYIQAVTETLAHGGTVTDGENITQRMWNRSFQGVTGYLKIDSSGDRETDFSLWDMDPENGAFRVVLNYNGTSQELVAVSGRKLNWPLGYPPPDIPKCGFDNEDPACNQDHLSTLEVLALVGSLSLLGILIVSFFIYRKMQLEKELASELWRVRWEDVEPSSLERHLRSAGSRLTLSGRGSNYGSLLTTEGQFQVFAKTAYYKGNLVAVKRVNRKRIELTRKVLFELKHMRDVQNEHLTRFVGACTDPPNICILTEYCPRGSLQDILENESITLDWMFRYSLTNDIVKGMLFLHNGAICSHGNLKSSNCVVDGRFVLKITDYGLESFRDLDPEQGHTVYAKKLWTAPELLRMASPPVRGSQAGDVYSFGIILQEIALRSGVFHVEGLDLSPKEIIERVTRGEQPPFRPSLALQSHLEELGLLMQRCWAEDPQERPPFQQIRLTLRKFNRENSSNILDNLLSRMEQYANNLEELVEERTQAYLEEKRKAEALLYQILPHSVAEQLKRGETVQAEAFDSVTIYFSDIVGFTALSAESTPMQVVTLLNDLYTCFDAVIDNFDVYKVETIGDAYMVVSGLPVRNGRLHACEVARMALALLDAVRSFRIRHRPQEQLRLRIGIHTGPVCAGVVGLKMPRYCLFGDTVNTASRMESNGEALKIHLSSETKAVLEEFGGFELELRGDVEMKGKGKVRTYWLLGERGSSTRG
How it was run: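 cGMP-sensor HEK293/hNpr1 cells, 1500/well, plated overnight at 37C. 2% GloSensor reagent, 2 h RT. Compound (23 nL pin transfer) 30 min RT, baseline luminescence pre-read. 0.1 nM hNppA, 20 min RT, post-read.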

[3] = target: Atrial natriuretic peptide receptor 2 (Homo sapiens) (UniProt P20594); assay: Natriuretic polypeptide receptor (hNpr2) antagonism - Pilot subtype selectivity assay (AID 1347050); further: potency means the concentration at half of the fitted maximal effect
Sequence of Atrial natriuretic peptide receptor 2 (Homo sapiens) (P20594 whole entry, looked up): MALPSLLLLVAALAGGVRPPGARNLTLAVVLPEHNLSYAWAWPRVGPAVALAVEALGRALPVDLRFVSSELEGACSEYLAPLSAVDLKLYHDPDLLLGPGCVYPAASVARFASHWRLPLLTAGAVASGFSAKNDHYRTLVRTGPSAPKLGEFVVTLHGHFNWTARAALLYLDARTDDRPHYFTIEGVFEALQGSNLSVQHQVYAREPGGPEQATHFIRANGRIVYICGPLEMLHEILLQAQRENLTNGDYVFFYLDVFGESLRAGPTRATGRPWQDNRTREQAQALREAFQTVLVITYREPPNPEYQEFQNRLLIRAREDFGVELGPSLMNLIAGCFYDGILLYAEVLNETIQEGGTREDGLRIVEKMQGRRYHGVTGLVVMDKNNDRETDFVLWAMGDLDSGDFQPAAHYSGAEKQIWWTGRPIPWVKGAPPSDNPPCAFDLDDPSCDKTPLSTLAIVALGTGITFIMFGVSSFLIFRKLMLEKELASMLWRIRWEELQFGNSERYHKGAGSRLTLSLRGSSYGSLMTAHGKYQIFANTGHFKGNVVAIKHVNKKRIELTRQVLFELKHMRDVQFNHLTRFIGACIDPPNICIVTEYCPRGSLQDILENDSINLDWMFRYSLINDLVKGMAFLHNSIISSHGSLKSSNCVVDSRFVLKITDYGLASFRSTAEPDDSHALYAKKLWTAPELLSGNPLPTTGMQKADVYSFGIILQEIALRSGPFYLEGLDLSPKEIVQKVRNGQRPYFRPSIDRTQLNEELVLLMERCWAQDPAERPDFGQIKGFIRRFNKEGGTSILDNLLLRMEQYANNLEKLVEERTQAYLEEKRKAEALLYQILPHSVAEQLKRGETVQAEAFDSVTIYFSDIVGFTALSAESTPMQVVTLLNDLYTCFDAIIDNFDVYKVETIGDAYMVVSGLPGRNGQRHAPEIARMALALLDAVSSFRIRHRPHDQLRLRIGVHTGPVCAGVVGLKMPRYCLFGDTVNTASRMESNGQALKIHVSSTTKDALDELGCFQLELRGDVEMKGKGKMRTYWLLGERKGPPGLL
How it was run: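 Luminescence from a genetically encoded cGMP luciferase biosensor in hNpr2-expressing HEK293 cells is read before and 20 min after adding 1 nM hNppC. Test compounds, in interplate 1:5 titrations, are added 30-50 min ahead of the agonist.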

[4] = NS1 protein of Zika virus - qHTS assay to identify small molecule inhibitors in human HEK 293 cells (AID 1347053; active means well fitted inhibition curve with a large enough effect; further: series mostly up to about 46 µM; nearly all actives have a fitted effect of over 55% in size)
How it was run: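 In this cell-based screen, HEK 293 cultures received compound for one hour before Zika MR766 at MOI = 0.5. NS1 was quantified 24 hours later by TR-FRET, normalized to virus-free wells and infected wells.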

[5] = target: Tyrosine-protein phosphatase non-receptor type substrate 1 (Homo sapiens) + Leukocyte surface antigen CD47 (Homo sapiens) (UniProt P78324+Q08722); assay: CD47-SIRPalpha protein protein interaction - LANCE assay qHTS validation (AID 1347057; active means well fitted curve in the direction sought with a large enough effect in the signal ratio, with a control signal flat, not every such curve was filed as active; the % refers to the signal ratio; further: series mostly up to about 38 µM)
Sequence of Tyrosine-protein phosphatase non-receptor type substrate 1 (Homo sapiens) + Leukocyte surface antigen CD47 (Homo sapiens) (P78324 whole entry, looked up, the tested form may be a part): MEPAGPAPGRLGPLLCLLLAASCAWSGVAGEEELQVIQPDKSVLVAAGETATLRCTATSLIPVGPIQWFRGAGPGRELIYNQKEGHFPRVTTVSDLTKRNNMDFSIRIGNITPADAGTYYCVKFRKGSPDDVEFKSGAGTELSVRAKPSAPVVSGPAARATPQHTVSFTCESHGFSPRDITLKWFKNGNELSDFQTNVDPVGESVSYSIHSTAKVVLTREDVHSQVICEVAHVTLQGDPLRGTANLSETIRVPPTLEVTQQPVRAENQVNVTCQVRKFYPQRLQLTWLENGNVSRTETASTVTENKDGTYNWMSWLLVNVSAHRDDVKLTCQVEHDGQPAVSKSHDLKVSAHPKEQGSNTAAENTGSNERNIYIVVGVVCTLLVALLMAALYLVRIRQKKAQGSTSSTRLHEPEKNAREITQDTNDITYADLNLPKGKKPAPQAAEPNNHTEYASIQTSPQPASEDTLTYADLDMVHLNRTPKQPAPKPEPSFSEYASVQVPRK
Sequence of Tyrosine-protein phosphatase non-receptor type substrate 1 (Homo sapiens) + Leukocyte surface antigen CD47 (Homo sapiens) (Q08722 whole entry, looked up, the tested form may be a part): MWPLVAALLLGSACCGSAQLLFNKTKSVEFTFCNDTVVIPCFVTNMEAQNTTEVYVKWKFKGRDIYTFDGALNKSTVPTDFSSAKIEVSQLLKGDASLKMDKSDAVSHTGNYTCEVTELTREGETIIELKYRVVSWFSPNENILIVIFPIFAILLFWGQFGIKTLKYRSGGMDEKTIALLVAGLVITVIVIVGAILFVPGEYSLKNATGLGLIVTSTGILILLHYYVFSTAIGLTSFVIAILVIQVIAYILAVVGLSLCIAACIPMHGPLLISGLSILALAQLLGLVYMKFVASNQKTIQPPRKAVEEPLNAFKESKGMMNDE
How it was run: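 Inhibition of soluble CD47/SIRPalpha ectodomain association by titrated compounds, measured as 665/615 nm time-resolved FRET ratio after sequential 30 min room-temperature incubations.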

Row | Structure (SMILES) | Potency [1] | Potency [2] | Potency [3] | outcome [4] | Potency [5]
1 | COc1ccc2c(c1)C13CCCCC1C(C2)N(C)CC3 (stereo unspecified) | inactive | inactive | inactive | inactive | inactive
2 | CC(C)(C)OC(=O)NC1[C@H]2CNC[C@@H]12 (stereo partly specified) | – | – | – | inactive | inactive
3 | c1ccc2c(N3CCNCC3)cccc2c1 | inactive | inactive | inactive | inactive | inactive
4 | c1ccc2c(c1)[I+]c1ccccc1-2 | 4.14 µM (active) | 3.01 µM (active) | 0.927 µM (active) | – | inactive
5 | O=S1(=O)N(CCN2CC=C(c3c[nH]c4cc(F)ccc34)CC2)c2cccc3c2N1CCC3 | inactive | inactive | inactive | inactive | inactive
6 | CCCN(CCC)CCc1ccc(O)c(O)c1 | inactive | inactive | inactive | inactive | inactive
7 | Ic1ccccc1CNC1C2CCN(CC2)C1C(c1ccccc1)c1ccccc1 (stereo unspecified) | 13.1 µM (active) | – | – | – | inactive
8 | CC(N)[C@H](O)c1ccc(O)c(O)c1 (stereo partly specified) | inactive | inactive | inactive | inactive | inactive
9 | CNc1ccc2oc(C[C@H]3O[C@@]4(CC[C@H]3C)O[C@H]([C@H](C)C(=O)c3ccc[nH]3)[C@H](C)C[C@H]4C)nc2c1C(=O)O | – | inactive | inactive | – | inactive
10 | CP(=O)(O)C1=CCNCC1 | inactive | inactive | inactive | inactive | inactive
